From PubChem BioAssay
This is a sample that favours compounds with a hit; in the whole collection about 19% have one here.
HT1080-NT tox – qHTS for induction of synthetic lethality in tumor cells producing 2HG: qHTS for the HT-1080-NT fibrosarcoma cell line. AID 686970, 2013. 1.6% of 360,000 active. Potency, µM (series often up to 46.1 µM), actives largely listed as cytotoxic. HT-1080-NT fibrosarcoma viability, CellTiter-Glo ATP luminescence, 48 h;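 also: NT is the 2HG producing partner of a matched IDH1 knockdown line; nearly all actives have a fitted effect of over 55% in size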
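750 cells/well, RPMI + 5% FBS; 2 h settle, compound pin-transfer, 48 h at 37 degrees C. CellTiter-Glo 10 min RT, luminescence. Normalized to DMSO and media-only wells.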
KB-3-1 cytotox – qHTS assay for MDR1-selective chemotherapeutics: Primary screen using the parental adenocarcinoma cell KB-3-1. KB-3-1 viability, CellTiter-Glo ATP luminescence, 72 h. Potency, µM (doses to about 46.1 µM), most hits filed as cytotoxic. 1.4% of 400,000 active. AID 1347075, 2019; also: nearly all actives have a fitted effect of over 60% in size
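KB-3-1 parental drug-naive adenocarcinoma cells in DMEM/10% FBS, incubated 72 h at 37 C with pin-transferred compounds across a concentration series. Viability by CellTiter-Glo luminescence; concentration-response curves fitted after normalization.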
HT1080 IDH1KD tx – qHTS for induction of synthetic lethality in tumor cells producing 2HG: qHTS for the HT-1080-IDH1KD cell line; 2% of 360,000 active; HT-1080 IDH1 knockdown viability, ATP luminescence, 48 h; AID 686971, 2013; Potency, µM (series often up to 46.1 µM), usual class: cytotoxic
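In this qHTS, HT-1080 cells depleted of IDH1 are exposed for 48 h at 37 °C to compound titrations. Toxicity is scored from CellTiter-Glo luminescence, with DMSO as full viability and medium alone as none.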
DT40 TDP1 no CPT – qHTS for Inhibitors of human tyrosyl-DNA phosphodiesterase 1 (TDP1): qHTS in cells in absence of CPT. 15% of 420,000 active. AID 686978, 2013. DT40 Tdp1-/- hTDP1 cells, no CPT, ATP luminescence, 48 h. Potency, µM (highest dose often 46.2 µM), most hits filed as inhibitors; also: nearly all actives have a fitted effect of over 55% in size
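Readout: luminescence from CellTiter-Glo after 30 min in the dark at RT. Cells: DT40 Tdp1-/- with stable hTDP1, 400/well. Exposure: compounds alone, ≥48 hr, 37 °C.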
KB-V1 cytotox – qHTS assay for MDR1-selective chemotherapeutics: Primary screen using the drug-selected MDR subline cells KB-V1. Potency, µM (highest dose often 46.1 µM), hits mostly cytotoxic. 3.4% of 400,000 active. AID 1347076, 2019. KB-V1 MDR cells viability, CellTiter-Glo, 72 h; also: nearly all actives have a fitted effect of over 60% in size
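Readout: CellTiter-Glo luminescence, 10 min after addition. Cells: KB-V1 MDR subline, 72 h at 37 degrees C with compound. Analysis: corrected, normalized data fitted to concentration-effect curves.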
TDP1 cell CPT – qHTS for Inhibitors of human tyrosyl-DNA phosphodiesterase 1 (TDP1): qHTS in cells in presence of CPT; chicken DT40 Tdp1-/-;hTDP1 cells + 20 nM CPT, ATP luminescence, 48 h; AID 686979, 2013; Potency, µM (titrated, usually from 46.2 µM), usual class: inhibitors; 12% of 420,000 active; also: nearly all actives have a fitted effect of over 55% in size
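Chicken DT40 Tdp1-/- cells complemented with human TDP1, 400 cells/well, exposed to compounds plus 20 nM camptothecin for at least 48 h at 37 C; viability read as ATP content by CellTiter-Glo luminescence.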
Numbers stand for hits; n = inactive; u = inconclusive; x = no result given. Calls follow the shape of the dose curve; as a rule, active = well fitted curve in the direction sought with a large enough effect; inconclusive = small, poorly fitted or top-dose-only effect, or another doubt; inactive = no such curve, though single readings can be large; an effect the other way counts as inactive or inconclusive.

SMILES	HT1080-NT tox	KB-3-1 cytotox	HT1080 IDH1KD tx	DT40 TDP1 no CPT	KB-V1 cytotox	TDP1 cell CPT
Cc1cccc(NC(=O)c2nc[nH]c2C(=O)NCCCNC(=O)c2[nH]cnc2C(=O)Nc2cccc(C)c2)c1	n	n	n	u	n	n
O=C(Nc1ccc2nc([C@@H]3O[C@H](CO)[C@@H](O)[C@H](O)[C@H]3O)[nH]c2c1)NC(c1ccccc1)c1ccccc1	n	n	n	n	n	n
O=C(NCCc1ccccc1)c1ccc(CSc2nc3ccncc3n2Cc2ccc(F)cc2)cc1	x	n	x	16.4µM	n	u
COc1ccc(NC(=O)NNC(=O)C(C)Oc2ccc3ccccc3c2)cc1OC (centres undefined)	n	n	n	n	n	n
CS(=O)(=O)Nc1ccc(C2=NN(S(=O)(=O)c3ccccc3)C(c3cccs3)C2)cc1 (centres undefined)	n	u	n	u	n	n
C=CCNc1nnc(SCC(=O)N2CCC(C(N)=O)CC2)s1	n	n	n	n	n	n
COCCN(CC(=O)Nc1ccccc1C(F)(F)F)C(=O)/C=C/c1ccc2ccccc2n1	n	n	n	u	n	n
O=S(=O)(c1ccccc1)N1CCCCC1CCc1ccccc1 (centres undefined)	n	n	n	13µM	u	u
CS(=O)(=O)c1ccc(C(=O)OCC(=O)NCc2cccs2)cc1[N+](=O)[O-]	u	u	n	4.61µM	u	5.8µM
O=C(Nc1ccc(Cl)cn1)C1CCCN(c2ncnc3c2nc2n3CCCCC2)C1 (centres undefined)	n	n	n	20.6µM	u	20.6µM
O=C(NCc1ccccn1)c1ccc2nc(C3CCCCC3)oc2c1	n	n	n	n	n	n
Cc1ccc(C(=O)NC(=S)Nc2ccc(NC(=O)c3cccc(Cl)c3)cc2)cc1	u	n	26µM	u	n	n
CC(=O)c1ccc(N2CCN(c3nc4c(S(=O)(=O)c5ccc(C)c(C)c5)nnn4c4ccc(Cl)cc34)CC2)cc1	x	n	x	n	n	n
Cc1ccc(C2=NCCn3c2c2ccc([N+](=O)[O-])cc2[n+]3[O-])cc1	n	u	n	10µM	u	4.1µM
COc1ccc(C2CC(c3cccs3)=NN2C(=O)c2ccccc2)cc1OC (centres undefined)	n	n	n	n	n	n
COc1cccc(CNC(=O)CC2Sc3ccccc3NC2=O)c1 (centres undefined)	n	n	n	n	n	n
S=C(NCc1ccccc1)Nc1nccs1	n	n	n	4.61µM	n	5.17µM
O=C(Nc1ccccc1)c1cccc(S(=O)(=O)Nc2cccc(F)c2)c1	x	n	x	26µM	n	u
CCN(CC(=O)Nc1cc(C)on1)CC(=O)Nc1ccccc1C(F)(F)F	n	n	n	n	18µM	n
CC(C)(C)c1ccc(Oc2ncccc2NC(=O)c2cccs2)cc1	n	n	n	u	n	u
O=C(N/N=C/c1cccs1)/C(=C/c1ccccc1)NC(=O)c1ccccc1	n	n	n	n	u	n
O=C(NCC1CCCO1)c1ccc(NS(=O)(=O)c2ccccc2)cc1 (centres undefined)	n	n	n	n	u	n
CCOC(=O)c1c(C)sc2c1N(C(=O)CN(CC)CC)c1cc(Cl)ccc1S2	u	u	u	u	n	18µM
O=C(Nc1ccc(F)c([N+](=O)[O-])c1)C(=O)c1c(O)[nH]c2ccccc12	n	n	n	13µM	n	18µM
Cc1cc2ccccc2c(=O)n1CC(=O)N1CCN(c2cccc(Cl)c2)CC1	n	n	n	n	n	n
SMILES	HT1080-NT tox	KB-3-1 cytotox	HT1080 IDH1KD tx	DT40 TDP1 no CPT	KB-V1 cytotox	TDP1 cell CPT
Cc1ccc2nc(SCC(=O)N3CCCCC3)nc(=O)n2c1	n	n	n	n	n	n
CSc1ccc(Cl)c(C(=O)NCCOc2ccccc2)c1	n	n	n	u	n	n
CC(C)(C)NC(=O)CSc1nc2ccc(NC(=O)CSc3nnnn3Cc3ccccc3)cc2s1	n	n	16µM	10µM	n	8.2µM
CN(Cc1ccccc1)Cc1cc(=O)oc2ccccc12	n	n	n	u	9.2µM	u
N#Cc1nc(Cc2cccc3ccccc23)oc1NCC1CCCO1 (centres undefined)	n	n	n	n	16µM	u
Cc1ccc(S(=O)(=O)N[C@@H](CC(C)C)C(=O)NCc2ccco2)cc1	n	n	n	n	15µM	n
Cc1nn(C)c(C)c1/C=C(/C(=O)C(C)(C)C)n1cncn1	n	n	u	23.1µM	u	u
Cc1ccc(NC(=O)CC2S/C(=N/c3nccs3)N(C)C2=O)c(C)c1 (centres undefined)	n	n	n	n	n	n
COc1ccc(CCNC(=O)c2ccc3c(c2)N(Cc2ccc(F)cc2)C(=O)c2ccccc2S3(=O)=O)cc1OC	x	x	x	12µM	x	u
Cc1noc(C)c1COc1ccccc1C(=O)N1CCN(c2cccc(C(F)(F)F)c2)CC1	u	u	u	4.6µM	u	5.2µM
O=C(NCc1ccccc1F)c1ccc(CN2CC(=O)N3CCCCC3C2=O)cc1 (centres undefined)	x	x	x	n	x	n
CCOc1ccccc1NC(=O)c1nc[nH]c1C(=O)Nc1ccccc1OCC	n	u	n	u	n	16µM
COC(=O)C1=C(C)NC(=O)NC1c1ccc(-c2ccccc2Cl)o1 (centres undefined)	u	n	u	16µM	u	10µM
O=C(Nc1cnn(Cc2ccc(Cl)cc2)c1)c1cccs1	u	n	u	8.2µM	u	12µM
CCNC(=S)NNC(=O)CCc1nc2cc(Cl)ccc2n(Cc2ccccc2)c1=O	n	n	u	u	u	n
CCS(=O)(=O)CCSc1nc2ccccc2o1	n	n	n	n	n	n
